# Compounds without any hit were thinned out: in the full panel of roughly 83,000, 20% have a hit.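 The test compound was applied at a single concentration to cells in 96-well plates for 48 hours, and percent growth was recorded.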 Activity calls are given as the source filed them. The calls were made as follows: active = growth percent below 10; inactive = the rest.
# Tests used:
# Assay in all cases: NCI-60 one-dose screen, 48 h (100 = growth as untreated, 0 = no growth, -100 = all killed)
# Settings in all cases: 10 µM unless noted
# HCT-15 colon = system: HCT-15 colon
# HT29 colon = system: HT29 colon
# SNB-75 CNS = system: SNB-75 CNS
# SNB-19 CNS = system: SNB-19 CNS
# U251 CNS = system: U251 CNS
# PC-3 prostate = system: PC-3 prostate
# SK-MEL-5 melanoma = system: SK-MEL-5 melanoma
# UACC-62 melanoma = system: UACC-62 melanoma
# LOX IMVI melanoma = system: LOX IMVI melanoma
# SK-MEL-28 melanoma = system: SK-MEL-28 melanoma
# SK-MEL-2 melanoma = system: SK-MEL-2 melanoma
# EKVX NSCLC = system: EKVX NSCLC
# SN12C renal = system: SN12C renal
# UO-31 renal = system: UO-31 renal
# TK-10 renal = system: TK-10 renal
# ACHN renal = system: ACHN renal
# CAKI-1 renal = system: CAKI-1 renal
# A498 renal = system: A498 renal
# CCRF-CEM leukemia = system: CCRF-CEM leukemia
# MOLT-4 leukemia = system: MOLT-4 leukemia
Structure (SMILES),growth (HCT-15 colon),growth (HT29 colon),growth (SNB-75 CNS),growth (SNB-19 CNS),growth (U251 CNS),growth (PC-3 prostate),growth (SK-MEL-5 melanoma),growth (UACC-62 melanoma),growth (LOX IMVI melanoma),growth (SK-MEL-28 melanoma),growth (SK-MEL-2 melanoma),growth (EKVX NSCLC),growth (SN12C renal),growth (UO-31 renal),growth (TK-10 renal),growth (ACHN renal),growth (CAKI-1 renal),growth (A498 renal),growth (CCRF-CEM leukemia),growth (MOLT-4 leukemia)
C=CCNc1ccc2c3c(cccc13)C(=O)N(N1C(=O)c3cccc4cccc(c34)C1=O)C2=O,102% (inactive),103% (inactive),90.4% (inactive),99.3% (inactive),95.4% (inactive),106% (inactive),102% (inactive),95.7% (inactive),90.8% (inactive),108% (inactive),107% (inactive),92.8% (inactive),101% (inactive),81.1% (inactive),105% (inactive),103% (inactive),94.1% (inactive),119% (inactive),109% (inactive),101% (inactive)
CC1(C)C2CC1C1(/C=N/NC(N)=S)C(C2)C(C#N)(C#N)C1(C#N)C#N (stereo not given),27.5% (inactive),60.6% (inactive),101% (inactive),94.8% (inactive),82.1% (inactive),70.7% (inactive),85.6% (inactive),78.8% (inactive),50.1% (inactive),88.7% (inactive),90.3% (inactive),93.8% (inactive),87.6% (inactive),51.4% (inactive),116% (inactive),44.8% (inactive),104% (inactive),94.3% (inactive),16% (inactive),11.3% (inactive)
COc1ccc2cc(C(C)C(=O)Nc3ccc(-c4n[nH]c(=S)n4C4CCCCC4)cc3)ccc2c1 (stereo not given),54.3% (inactive),85.1% (inactive),67% (inactive),80% (inactive),56.8% (inactive),39.2% (inactive),67.5% (inactive),58.3% (inactive),70.7% (inactive),75.6% (inactive),77% (inactive),70.5% (inactive),73.4% (inactive),-79.3% (active),95.9% (inactive),73.4% (inactive),44.7% (inactive),77.3% (inactive),64.4% (inactive),55.9% (inactive)
Cc1ccc(S(=O)(=O)N/N=C/C2(c3ccccc3)CC2)cc1,115% (inactive),109% (inactive),88.2% (inactive),99.3% (inactive),103% (inactive),93.7% (inactive),105% (inactive),102% (inactive),96.9% (inactive),106% (inactive),126% (inactive),99% (inactive),98.7% (inactive),93.2% (inactive),120% (inactive),109% (inactive),92.6% (inactive),86.6% (inactive),88.5% (inactive),90.5% (inactive)
O=C(Nc1nc2ccc(F)cc2s1)c1cccnc1Nc1ccc(Cl)cc1Cl,16.9% (inactive),7.92% (active),34.7% (inactive),20.2% (inactive),15.8% (inactive),3.63% (active),-2.74% (active),20.1% (inactive),32.5% (inactive),37.8% (inactive),43.5% (inactive),1.03% (active),9.61% (active),28.5% (inactive),11.4% (inactive),27.5% (inactive),-0.286% (active),-4.34% (active),-3.42% (active),46% (inactive)
COc1cccc(Cc2cc(-c3ccccc3)nn(CC(=O)c3ccccc3)c2=O)c1,20.2% (inactive),36.6% (inactive),50.9% (inactive),58% (inactive),37.1% (inactive),41.4% (inactive),39.4% (inactive),45.9% (inactive),11.8% (inactive),73.2% (inactive),85.4% (inactive),65.1% (inactive),59.3% (inactive),65.1% (inactive),72.1% (inactive),52% (inactive),59.6% (inactive),52.1% (inactive),39.1% (inactive),22.7% (inactive)
COc1cccc(Cc2nn3cc(-c4ccccc4)nc3s2)c1,76.9% (inactive),54.6% (inactive),99.7% (inactive),102% (inactive),99.1% (inactive),96.5% (inactive),93.9% (inactive),91.1% (inactive),51.5% (inactive),113% (inactive),95.2% (inactive),94.1% (inactive),96.3% (inactive),74.6% (inactive),95.1% (inactive),96% (inactive),90.8% (inactive),99.5% (inactive),30.2% (inactive),30.1% (inactive)
CN(C)c1ccc(/C=N\Nc2cc(=O)[nH]c3ccc(Cl)cc23)cc1,99.3% (inactive),96% (inactive),78.4% (inactive),96.9% (inactive),99.8% (inactive),86.4% (inactive),98.3% (inactive),82.1% (inactive),99% (inactive),114% (inactive),91.2% (inactive),85.7% (inactive),104% (inactive),67.9% (inactive),127% (inactive),95.2% (inactive),90.9% (inactive),123% (inactive),95.4% (inactive),87.1% (inactive)
CCN(CC)CCCNc1nc2ccccc2c2c(=O)c3cc(Cl)ccc3sc12,36.2% (inactive),11.7% (inactive),68.3% (inactive),79.6% (inactive),41.5% (inactive),54.7% (inactive),92.7% (inactive),73.8% (inactive),-81.2% (active),84.3% (inactive),108% (inactive),79.1% (inactive),66.9% (inactive),33.8% (inactive),68.7% (inactive),47.3% (inactive),23% (inactive),41.4% (inactive),11.7% (inactive),5.32% (active)
CCN1C(=O)N(CC)C2Nn3c(s/c(=C4\C(=O)N(CCC(C)C)c5ccccc54)c3=O)=NC21 (stereo not given),47% (inactive),112% (inactive),59.2% (inactive),88.6% (inactive),87.7% (inactive),63.2% (inactive),89.5% (inactive),67.1% (inactive),91.7% (inactive),78.6% (inactive),87.7% (inactive),67.1% (inactive),89.3% (inactive),54.3% (inactive),38.3% (inactive),67.6% (inactive),51.3% (inactive),72.9% (inactive),57.1% (inactive),85.5% (inactive)
COc1ccc(-c2nnc(COc3ccc(Cl)cc3Cl)o2)cc1OC,49.5% (inactive),28.7% (inactive),-42% (active),44.6% (inactive),37.2% (inactive),43.7% (inactive),28.2% (inactive),43.7% (inactive),16.1% (inactive),67.2% (inactive),57.6% (inactive),-15.8% (active),12.1% (inactive),-36.4% (active),-8.66% (active),13.7% (inactive),57.7% (inactive),15.9% (inactive),29.3% (inactive),54.3% (inactive)
Cc1cc(=O)oc2cc(OC(=O)CN3CCN(C)CC3)ccc12,98.9% (inactive),104% (inactive),74.5% (inactive),95.6% (inactive),105% (inactive),95.2% (inactive),101% (inactive),95.5% (inactive),97.9% (inactive),104% (inactive),106% (inactive),92.5% (inactive),96.6% (inactive),92.8% (inactive),109% (inactive),103% (inactive),85.8% (inactive),97.2% (inactive),98.7% (inactive),101% (inactive)
O=C1NC(=O)C(c2ccccc2)(c2ccccc2)N1Cc1cn(-c2c3ccccc3nc3ccccc23)nn1,59.9% (inactive),85.3% (inactive),85.1% (inactive),89.4% (inactive),91.2% (inactive),78% (inactive),82.2% (inactive),72.4% (inactive),78.2% (inactive),103% (inactive),97.9% (inactive),80.4% (inactive),83.6% (inactive),62.4% (inactive),74.9% (inactive),81.5% (inactive),73.5% (inactive),77.7% (inactive),64.6% (inactive),53.5% (inactive)
Oc1ccc(-c2nc3ccc4[nH]ncc4c3c3c2CCCC3)c2cccnc12,4.75% (active),12.1% (inactive),-23.1% (active),13.7% (inactive),-4.46% (active),7.83% (active),-4.91% (active),-11.5% (active),3.42% (active),13.3% (inactive),5.36% (active),-23.1% (active),4.02% (active),-30.4% (active),17.4% (inactive),2.65% (active),-25.7% (active),-25.7% (active),4.86% (active),5.17% (active)
c1cc(-c2nnc(SSc3ncnc4nc[nH]c34)o2)ccn1,37.3% (inactive),18.9% (inactive),56.8% (inactive),93.1% (inactive),72.4% (inactive),51% (inactive),72.1% (inactive),11.8% (inactive),9.77% (active),76.2% (inactive),15.9% (inactive),82.3% (inactive),55.8% (inactive),30% (inactive),17% (inactive),45% (inactive),-6.89% (active),63% (inactive),21.8% (inactive),18% (inactive)
COc1ccn2c(C(C)=O)cc(C(=O)c3ccc4c(c3)Sc3ccccc3N4)c2c1,15% (inactive),-0.653% (active),21.1% (inactive),40.3% (inactive),17.9% (inactive),23.8% (inactive),-39.7% (active),35.9% (inactive),19.7% (inactive),46.7% (inactive),27.3% (inactive),37.6% (inactive),25.3% (inactive),28.3% (inactive),29.6% (inactive),20.7% (inactive),15.9% (inactive),-17.8% (active),8.15% (active),13.1% (inactive)

# — PubChem BioAssay (NCI)
